In PubChem BioAssay (NCI):
This is part of a sample that, as a whole, favours compounds with a hit. Of some 83,000 tested, about 20% had one in any assay.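 In brief: 96-well plates, 48 h treatment, single concentration, percent growth endpoint.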 The source made the active and inactive calls. Rule for the calls: active = growth percent below 10; inactive = the rest.

Each compound was assayed on MDA-MB-468 breast (assay: NCI-60 one-dose screen, 48 h (100 = growth as untreated, 0 = no growth, -100 = all killed)). Settings: 10 µM unless noted.
In the case of COc1ccc(N2CCN(C3=C(Cl)C(=O)C(C)=C(C)C3=O)CC2)cc1, the growth is reported as 74.1% (inactive).
For CCN1C(=O)N(CC)C2C1NC(=O)N2/N=C/C=C/c1ccccc1 (centres undefined), the growth was 19.5% (inactive).
Cc1[nH]c(-c2nc3ccccc3[nH]2)c(C)c1C(=O)N1CCOCC1 was tested, and the growth was 91.6% (inactive).
Nc1ncccc1O was tested, and the growth was 74% (inactive).
With Fc1ccc(-c2nnc(-c3c(-c4ccc(F)cc4)nc4ccccn34)o2)cc1 the growth was 92.5% (inactive).
With COc1ccc(-c2nnc(SCC(=O)Nc3ccc(C(=O)/C=C/c4ccccc4)cc3)o2)cc1OC the growth was 91.1% (inactive).
For COC(=O)c1ccc(C(=Nc2ccc(N(C)C(=O)CN3CCN(C)CC3)cc2)c2c(O)[nH]c3ccc(C(=O)OC)cc23)cc1, the growth was 62.5% (inactive).
In the case of NC(=S)NN=C1CCCCC1, the growth is reported as 26.4% (inactive).
In the case of CCCCCCCCCCCCCCNc1nc(CO)ncc1-c1ccc(C(F)(F)F)cc1, the growth is reported as 98.1% (inactive).
For COc1cc2nc(Nc3cccc(F)c3)nc(Nc3cc(C)[nH]n3)c2cc1OC, the growth was -76.6% [20 µM] (active).
COc1ccc(/C=C2/CN(C(=O)c3ccccc3F)C/C(=C\c3ccc(OC)cc3)C2=O)cc1 was tested, and the growth was 1.01% (active).
For CN1CCN(c2ccc(Nc3nc(NCCNC(=O)c4ccc(F)cc4)c4sccc4n3)cc2)CC1, the growth was 48.4% (inactive).
For Cc1ccc2c(n1)C(=O)C(Oc1ccc(F)cc1)=CC2=O, the growth was 87.7% (inactive).
With C=CCN(CC=C)C(=O)[C@H](CC)[C@@H]1CC[C@@H](C)[C@@H]([C@H](C)[C@@H](O)[C@@H](C)C(=O)[C@H](CC)C2O[C@]3(C=CC(=O)[C@]4(CC[C@@](C)([C@H]5CC[C@](O)(CC)[C@H](C)O5)O4)O3)[C@H](C)C[C@@H]2C)O1 (some centres undefined) the growth was -17.4% (active).
